PubChem BioAssay AID1159580 (chemical genetic matrix, 2015)
Several values for one entry are separate records, joined by “and”; a condition that tells them apart may be missing. Equal values may be shown once. The campaign covered roughly 5,500 compounds. About 2,000 (36%) were called active. Inconclusive results (about 18%) are left out. No stated cut-off is given here; in the data, active means normalized growth mostly below about 0.91 (no sharp cut-off); inconclusive means no clear call, values can overlap the other calls; inactive means mostly above about 0.92. The list shows a part of the results.

Test: chemical genetic growth profiling, strain panel (AID 1159580);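 further: tested at 20 µM; growth read once vehicle control cultures reached saturation at 30 °C; 1 = growth at the plate median or of vehicle wells; lower values mean less growth of the strain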
Settings: S. cerevisiae deletion strains, growth OD

Measured: normalized growth

COc1ccc(C(CN(C)C)C2(O)CCCCC2)cc1 (stereo unspecified)
inactive: locus YAL013W, strain DEP1, active compounds read low 1.01 | locus YAL021C, strain ccr4, active compounds read low 0.976 | locus YAL026C, strain drs2, active compounds read low 0.995 | locus YAL030W, strain snc1, active compounds read low 0.988 | locus YBL061C, strain skt5, active compounds read low 0.992 | locus YBR009C, strain hhf1, active compounds read low 1.01 | locus YBR021W, strain FUR4, active compounds read low 1.02 | locus YBR023C, strain chs3, active compounds read low 1.01 | locus YBR171W, strain sec66, active compounds read low 0.982 | locus YBR229C, strain ROT2, active compounds read low 1.01 | locus YBR231C, strain swc5, active compounds read low 1.03 | locus YBR279W, strain paf1, active compounds read low 1.01 | locus YCL011C, strain gbp2, active compounds read low 0.994 | locus YCL016C, strain dcc1, active compounds read low 1.01 | locus YCL029C, strain bik1, active compounds read low 0.979 | locus YCL069W, strain vba3, active compounds read low 0.974 | locus YCR088W, strain abp1, active compounds read low 0.99 | locus YDL005C, strain med2, active compounds read low 0.978 | locus YDL035C, strain GPR1, active compounds read low 1.02 | locus YDL040C, strain nat1, active compounds read low 0.962 | locus YDL074C, strain BRE1, active compounds read low 1.03 | locus YDL101C, strain DUN1, active compounds read low 1.02 | locus YDL134C, strain PPH21, active compounds read low 1.02 | locus YDL185W, strain tfp1, active compounds read low 0.997 | locus YDL192W, strain arf1, active compounds read low 0.991 | locus YDR001C, strain nth1, active compounds read low 0.986 | locus YDR069C, strain doa4, active compounds read low 0.973 | locus YDR101C, strain arx1, active compounds read low 0.986 | locus YDR137W, strain rgp1, active compounds read low 0.971 | locus YDR150W, strain NUM1, active compounds read low 1.01 | locus YDR159W, strain sac3, active compounds read low 0.974 | locus YDR162C, strain NBP2, active compounds read low 0.985 | locus YDR195W, strain ref2 0.975 | locus YDR297W, strain sur2, active compounds read low 0.994 | locus YDR318W, strain mcm21, active compounds read low 0.996 | locus YDR334W, strain swr1, active compounds read low 0.97 | locus YDR335W, strain msn5, active compounds read low 0.996 | locus YDR388W, active compounds read low 0.988 | locus YDR392W, strain spt3, active compounds read low 0.985 | locus YDR502C, strain sam2, active compounds read low 0.99 | locus YEL003W, strain gim4, active compounds read low 0.976 | locus YEL037C, strain rad23, active compounds read low 0.974 | locus YEL061C, strain CIN8 (second series), active compounds read low 0.98 | locus YEL061C, strain CIN8, active compounds read low 1.01 | locus YER015W, strain faa2, active compounds read low 1.01 | locus YER016W, strain bim1, active compounds read low 0.972 | locus YER110C, active compounds read low 0.99 | locus YER111C, strain swi4, active compounds read low 0.994 | locus YER155C, strain BEM2 (second series), active compounds read low 0.962 | locus YER155C, strain BEM2, active compounds read low 0.987 | locus YER167W, strain BCK2, active compounds read low 1.01 | locus YFR010W, strain ubp6, active compounds read low 0.987 | locus YGL078C, strain dbp3, active compounds read low 0.989 | locus YGL086W, strain mad1, active compounds read low 0.996 | locus YGL167C, strain pmr1, active compounds read low 0.979 | locus YGL173C, strain kem1, active compounds read low 0.987 | locus YGL227W, strain vid30, active compounds read low 0.988 | locus YGL240W, strain doc1, active compounds read low 0.992 | locus YGL248W, strain PDE1, active compounds read low 1.01 | locus YGL253W, strain hxk2, active compounds read low 0.999 | locus YGR078C, strain PAC10, active compounds read low 1 | locus YGR135W, strain pre9, active compounds read low 0.985 | locus YGR229C, strain SMI1, active compounds read low 1.02 | locus YGR252W, strain gcn5, active compounds read low 0.973 | locus YHR013C, strain ard1, active compounds read low 0.932 | locus YHR027C, strain rpn1, active compounds read low 0.987 | locus YHR030C, strain SLT2, active compounds read low 1.01 and 1 | locus YHR079C, strain IRE1 (second series), active compounds read low 0.99 | locus YHR079C, strain IRE1, active compounds read low 1.01 | locus YHR094C, strain hxt1, active compounds read low 0.997 | locus YHR129C, strain ARP1, active compounds read low 1.01 | locus YHR142W, strain chs7, active compounds read low 0.974 | locus YHR200W, strain rpn10, active compounds read low 0.996 | locus YIL066C, strain RNR3, active compounds read low 1.01 | locus YIL073C, strain SPO22, active compounds read low 1.04 | locus YIL125W, strain kgd1, active compounds read low 0.998 | locus YIR030C, strain dcg1, active compounds read low 0.986 | locus YJL092W, strain hpr5, active compounds read low 0.976 | locus YJL095W, strain BCK1 (second series), active compounds read low 0.984 | locus YJL095W, strain BCK1, active compounds read low 1.01 and 0.997 | locus YJL115W, strain asf1, active compounds read low 0.958 | locus YJL129C, strain trk1, active compounds read low 0.989 | locus YJL134W, strain LCB3, active compounds read low 1.01 | locus YJL154C, strain vps35, active compounds read low 0.974 | locus YJL164C, strain tpk1, active compounds read low 1 | locus YJL166W, strain qcr8, active compounds read low 0.971 | locus YJL168C, strain set2, active compounds read low 0.997 | locus YJL187C, strain SWE1 (second series), active compounds read low 1.01 | locus YJR043C, strain POL32, active compounds read low 1 | locus YJR066W, strain TOR1, active compounds read low 0.979 | locus YJR075W, strain HOC1, active compounds read low 1.02
